Substitutions are numbered along the chain they refer to. The full ranking holds about 24,000 sequences; the median of “enrichment r” is about 0.99, and the highest 2% start at about 3.7. This is one part of a sample in which the highest values are shown more often than they occur.
T1: UNK ZnF1-3 (human, UniProt Q9C0B0 31-174)
T1 sequence: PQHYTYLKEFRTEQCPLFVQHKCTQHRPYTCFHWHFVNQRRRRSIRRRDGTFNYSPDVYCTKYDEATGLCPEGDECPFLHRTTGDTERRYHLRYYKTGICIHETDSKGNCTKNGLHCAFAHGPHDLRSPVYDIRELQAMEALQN

B1: chr2:160855017:160855018:-_ENSMUSG00000057133_ENSMUST00000039782|mus_mus|FALSE|FALSE (ssRNA)
RNA: GGGAGUUCUACAGUCCGACGAUCAUCCUUUUCCAGUUCUUCCAUUGUGGCCCAUUUACAAUGUAAAUAGGAAAAAUUUCUAUACUUAACGUAGAAAAGCUCUAGGUCGAAUGGAGGUUCUCCUGGGUGAACCUCCUGGACAGUCAACAGAGGAUUGAGCAUCA
B2: chr7:150915252:150915253:-_ENSG00000033050_ENST00000287844|hu_mus|FALSE|FALSE (ssRNA)
RNA: GGGAGUUCUACAGUCCGACGAUCCUUCCCUGCUCCAUUGGGUCCUACCAGAGCCACUCGUGUGUCAAGAUCAAUACCAAAUUCUAGAUUAUUGUAGAUGCAAGGCCCGUCUUUCGUAUAUUUGAAGCUCACGUUCUGCACCAUCAACAGAGGAUUGAGCAUCA
B3: chr2:78753848:78753849:+_ENSMUSG00000027011_ENSMUST00000028398|mus_mus|FALSE|FALSE (ssRNA)
RNA: GGGAGUUCUACAGUCCGACGAUCGUUAUCUCCUUUAGGCCCAGCACUGCAGUUAGGAGGAGGAUCAAGGGUUAUCUCUGCUAGCUCCUUCUGAAUUCUUUUAGCACUAGUGGAUAACUUAGCAGUCGUUUUGCUAGAGAGUUUCAACAGAGGAUUGAGCAUCA
B4: chr2:4828950:4828951:+_ENSMUSG00000026662_ENSMUST00000115019|mus_hu|motif|central (ssRNA)
RNA: GGGAGUUCUACAGUCCGACGAUCUAAAAUCUAGUUUUUCCCGAUAAAUUGUACUUUAGGCAAAACCCUCCCAACGCUUCGGAAAUAAUACUAAAAGGGGCAUCUGAUUAUACAAGAGCAAUUUAAAAAAUUAAAUAUUUAUUUCAACAGAGGAUUGAGCAUCA
B5: chr11:30747457:30747458:+_ENSMUSG00000040850_ENSMUST00000041231|mus_mus|motif|central (ssRNA)
RNA: GGGAGUUCUACAGUCCGACGAUCACCCUUAAAGAGGCAGAAACGCCGGGGACUAAACUUAUCUCUUCCUUUUCUGUCUUCGGAAGAUAGAAAUGUGAUUAACUGCUCAACAAACUUAGGAUCAGAAAAACGAUCAUAUAUAAUCAACAGAGGAUUGAGCAUCA
B6: chr11:43534790:43534791:+_ENSMUSG00000044950_ENSMUST00000129229|mus_mus|FALSE|FALSE (ssRNA)
RNA: GGGAGUUCUACAGUCCGACGAUCUCUGAUUUUCUCAUGUGUUCUCCAUUCAUUAAACAAGAAAAAUUAAGGGGUUUCAUACUAUGUAUUUAGCAAAGACAAGGAAAUCUGAAAUCUCUGUUAAGAAUUCAUGUUCCAUGCACCCAACAGAGGAUUGAGCAUCA
B7: chr2:4828950:4828951:+_ENSMUSG00000026662_ENSMUST00000115019|mus_hu|FALSE|FALSE (ssRNA)
RNA: B4 RNA with G80U, G81A
B8: chr1:39494447:39494448:+_ENSG00000168653_ENST00000372967|hu_mus|hu_hu_hu_mus_False|68_88 (ssRNA)
RNA: GGGAGUUCUACAGUCCGACGAUCGCACCGAGCGGCGUUCUUAUAGGGCUGUUCACCGCUUAGGAACGUCAACCAUCGGUCCAGGCUGAUGCCCAGCUUUUUCUGUAUGUCAAGGAAAGGCAUGGCUCUGCAGUGCCCUUGUCACAACAGAGGAUUGAGCAUCA
B9: chr14:76904540:76904541:+_ENSMUSG00000022010_ENSMUST00000022587|mus_hu|motif|central (ssRNA)
RNA: GGGAGUUCUACAGUCCGACGAUCAAAGAAAUUGAAAAAUGUCUCAGUUGGUAAACUCCUAGAUCCAUCGCCACUGGUCGGCACCAUUGGGAUUUCAUGCAAUUGCAGCCAAAAACACCCUCGUGGAAAAAAAGAGGGAACACCCAACAGAGGAUUGAGCAUCA
B10: chr10:1038518:1038519:+_ENSG00000107937_ENST00000545048|hu_hu|hu_hu_hu_mus_False|28_58 (ssRNA)
RNA: GGGAGUUCUACAGUCCGACGAUCCAGUCUGUCAUGGUAAUUCUGUUGAGUAAAUUUGACUUUUCUCAUAUAAAAAUGUCUAAUGCGAUGAAUUUGAUAAUGUUUAUGAAUAACGGUUGGAGUCUUUCGUUGAGUCUUGGAUAACAACAGAGGAUUGAGCAUCA
B11: chr6:53132721:53132722:-_ENSG00000012660_ENST00000304434|hu_hu|FALSE|FALSE (ssRNA)
RNA: GGGAGUUCUACAGUCCGACGAUCUUACCUGUUUGACCACUGCCUCAAAUGUGUGAGAUGUGAUUUUAUGAUAAGCAGUCUAUUAUUUUUAAACAAGAGGUUCUAAACACAUCUUUAGAUUCUAAGCAGAAAGAAAUUACAAGUCAACAGAGGAUUGAGCAUCA
B12: chr15:88518400:88518401:-_ENSMUSG00000022387_ENSMUST00000109381|mus_hu|FALSE|FALSE (ssRNA)
RNA: GGGAGUUCUACAGUCCGACGAUCCCCGUCUUAUUAAAUAAGUGGUACUCUGUGUAAAGAGCAUGAUUUACAAAAUUAUUAAACAUUCAAAAGUCUUUAAGAAAAAGCUACAUAUCAAAGAAAGUGACGCCAGCAGCACGGCCUCAACAGAGGAUUGAGCAUCA
B13: chr7:90019461:90019462:+_ENSMUSG00000057706_ENSMUST00000082237|mus_mus|FALSE|FALSE (ssRNA)
RNA: GGGAGUUCUACAGUCCGACGAUCCGUCACAAUCGUGUGAUUAUUAAAAUAAUACAGUGUUCUUUGCCAUAAGGCCAUACUAAAAAUAAAAAGAUUUAACCCAGCUACAAAAAAGUUCACUGAACUUAAAUUAAAAUACUUGUACAACAGAGGAUUGAGCAUCA
B14: chr11:120466956:120466957:+_ENSMUSG00000025135_ENSMUST00000093140|mus_mus|FALSE|FALSE (ssRNA)
RNA: GGGAGUUCUACAGUCCGACGAUCCAAGCAGAGGCCUCCAGCACGGCUCGGAACUGUAAUGAGUUUUACUUAUUGAAUAAAGUGUCAAUGUGAUGGGAAAACAAAACAGUCAGCAAAGCUCCUUUCAACCUUGUCCCAGCCAAACAACAGAGGAUUGAGCAUCA
B15: chr15:88518400:88518401:-_ENSMUSG00000022387_ENSMUST00000109381|mus_mus|FALSE|FALSE (ssRNA)
RNA: GGGAGUUCUACAGUCCGACGAUCCCCGUCUUAUUAAAUAAGCGGUACUCUGUGUAAAGAGCAUGAUCUACAAAAUUAUUAAACAUUCAAAAGUCUUUAAAAAAAAAAAAAAACCCUACAGAUUAGAAUAAGUGAGGCCUCGGCCAACAGAGGAUUGAGCAUCA
B16: chr7:90019461:90019462:+_ENSMUSG00000057706_ENSMUST00000082237|mus_hu|FALSE|FALSE (ssRNA)
RNA: GGGAGUUCUACAGUCCGACGAUCCGUCACAAUUGUGUGAUUAUUAAAAUAAUACAGUGUUCUUUGCCAUAAGGCCAUACUAAAAUAAAAAGAUUUAACCCAGCUACAAAAAAGUUCACUGAACUUAAAUUAAAAUACUUGUAACAACAGAGGAUUGAGCAUCA
B17: chr14:35505469:35505470:+_ENSMUSG00000041408_ENSMUST00000048263|mus_hu|motif|central (ssRNA)
RNA: GGGAGUUCUACAGUCCGACGAUCCUGUAUGGUAACAUUACAAACUGACAAGCAAGAUGGAUGUAAAACAGUGUAAUCUCGGGUCCGUCCAACUGUCCCUCUAAAACUGGUCCCACAACUUACACCCCCUUUCUUUGCCUGAUUCAACAGAGGAUUGAGCAUCA
B18: chr6:72561926:72561927:-_ENSMUSG00000056429_ENSMUST00000070524|mus_mus|motif|central (ssRNA)
RNA: GGGAGUUCUACAGUCCGACGAUCGUAAAUAAAACAUCACCAGAGGAGAGUGUCAUCAAAGUGCCGGUGCAAAACCUGAAGCGGUCCCAUCUCUGCCAGCCCAGACUUGCCACCAAACCCCAGAGGAGGUCACAGUCUUUUCAUCAACAGAGGAUUGAGCAUCA
B19: chr2:153237265:153237266:-_ENSMUSG00000061411_ENSMUST00000109784|mus_mus|mus_mus_mus_hu_False|8_28 (ssRNA)
RNA: GGGAGUUCUACAGUCCGACGAUCAAAAAAAAAAAAAAAAAAGUGUCCUUGUGCCCAAAGUCUCAGGUGCUUGGAGUGUGGCUAGAAACAGCUCUUUUGGAUCCCACCUCUUUCAGAAACAAAAUGUCCAACUGGUGGAGGCAGCAACAGAGGAUUGAGCAUCA
B20: chr2:153237265:153237266:-_ENSMUSG00000061411_ENSMUST00000109784|mus_mus|mus_mus_mus_hu_False|1_8 (ssRNA)
RNA: B19 RNA with G115A, G137A, A138G, G140C, C141A, A142G
B21: 130210676_130211900_346_CDS_ENSG00000197958_ENST00000361436|human|control|control (ssRNA)
RNA: GGGAGUUCUACAGUCCGACGAUCAAAAGUGAUAUUCCCACUGUGUUUAAUGUUUUUCUGUUUCUUUCUGUCUCUUGGUGGUUCCUUGAGGGCUUUGAUGAUCAGGGCAGAGGCAGAAGGCACCACCUCAAUCUGGGCCUGUCUCAACAGAGGAUUGAGCAUCA
B22: chr2:153237265:153237266:-_ENSMUSG00000061411_ENSMUST00000109784|mus_mus|mus_mus_mus_hu_False|8_78 (ssRNA)
RNA: B19 RNA with G66A, G115A
B23: 26295160_26295280_2512_CDS_ENSMUSG00000026924_ENSMUST00000091252|mouse|control|control (ssRNA)
RNA: GGGAGUUCUACAGUCCGACGAUCUCCCUUUUCUGGAUGAUGAACAACCUCUGAAGGUUUUGGUUUUACAGGAACAUAAAGUGCAGGGGCAGCAGGGGCUAGAAGGACAUUGCCACCAAAAUCUGGCAGCUCAUUUUGUGCCCACAACAGAGGAUUGAGCAUCA
B24: chr2:153237265:153237266:-_ENSMUSG00000061411_ENSMUST00000109784|mus_mus|mus_mus_mus_hu_False|8_58 (ssRNA)
RNA: B19 RNA with U78C, G79A, G115A
B25: chr8:80553714:80553715:+_ENSG00000104435_ENST00000220876|hu_mus|FALSE|FALSE (ssRNA)
RNA: GGGAGUUCUACAGUCCGACGAUCAGCCUCCAGCUUUUUCUGAAUCUCCUCCAGAGACAGGUCUUUCUUCUUUGGAGAAGCUAGAGUUCGUGGAGCUUCUGAGAUGGGAGAUGGUGGCUUCAAGAUCAGCUCAAAAGCCUGGCCCAACAGAGGAUUGAGCAUCA

Molecular target: T1, UNK ZnF1-3
Experiment: nsRBNS (natural sequence RNA bind-n-seq); RBNS binding buffer (assumed for nsRBNS): 25 mM Tris pH 7.5, 150 mM KCl, 3 mM MgCl2, 0.01% Triton X-100, 500 ug/ml BSA, 20 U/ml SUPERase-In, 4 C; UNK is unkempt and MSI1 is Musashi-1; names of the RNAs are library labels; protein concentration not given here; high values mean tight binding

| Binder | binding signal [enrichment R] |
| --- | --- |
| B1 | 0.614 |
| B2 | 1.41 |
| B3 | 1.05 |
| B4 | 4.08 |
| B5 | 0.632 |
| B6 | 0.874 |
| B7 | 6.73 |
| B8 | 0.613 |
| B9 | 1.75 |
| B10 | 1.2 |
| B11 | 1.61 |
| B12 | 10 |
| B13 | 3.43 |
| B14 | 1.39 |
| B15 | 6.27 |
| B16 | 3.55 |
| B17 | 1.1 |
| B18 | 3.38 |
| B19 | 3.73 |
| B20 | 4.46 |
| B21 | 0.682 |
| B22 | 4.8 |
| B23 | 1.58 |
| B24 | 3.36 |
| B25 | 0.56 |

Reference: PMC12136788
